Reference: ChEMBL document CHEMBL3988442, “University of Dundee, Small-Polar-MMV Screening Library” (2021)
Out of some 48,000 compounds screened, about 13,000 (27%) showed an effect of 50% or more. The list shows a part of the results.

Test system: Wolbachia pipientis
Assay: Anti-Wolbachia Cell-Based Screen
Assay type: functional
Design: scale not given: in the data most compounds retested in dose-response had high values
Settings: 5 µM

| Structure (SMILES) | Percent Effect [%] |
| --- | --- |
| O=C(c1cnc(-c2ccccc2)nc1)N1CCOC2(CCCC2)C1 | -7.447 |
| NCc1n[nH]c(=O)n1-c1ccccc1Oc1ccccc1 | -5.025 |
| O=C(CN1CCc2c(ncn2C2CC2)C1)NC1CCOCC1 | 127.5 |
| CC(C)c1nc(CN2CCCN(c3nccs3)CC2)no1 | 89.07 |
| CC(=O)c1ccc(OCC(=O)c2cccn2C)cc1 | 104.8 |
| COc1ccc(CN2CCC(CO)(Cc3ccc(Cl)cc3)CC2)c(O)c1 | -0.5928 |
| Cc1cccc(C2CCCN2Cc2nc(N)nc(N(C)C)n2)c1C (stereo not given) | 140.3 |
| COc1ccc(F)cc1-c1ccccc1CC1(C(=O)O)CCOCC1 | 118.1 |
| Cc1nc(C(=O)N2CCN(S(C)(=O)=O)[C@@H]3CS(=O)(=O)C[C@@H]32)cs1 | -1.846 |
| O=C(NCCCC(=O)N1Cc2ccccc2C1)NCc1ccsc1 | 1.068 |
| CN(Cc1cccnc1)C1CC2(CCN(C(=O)c3cnccn3)CC2)C1 | -5.762 |
| COCc1noc(CN2CCC3(CC2)[C@H](O)C[C@@H]3OC)n1 | 101.4 |
| CCN(CC)c1ccc(CNC(=O)c2cccc(C)n2)cn1 | 13.97 |
| O=C(NCCC1=CCCCC1)c1ccc(-n2cccc2)nc1 | 122.4 |
| Cc1nc(NCc2nnc(C)n2C)c2c(CC(C)C)csc2n1 | 119.2 |
| c1cnc(N2CCCC(c3cncc(-n4ccnc4)n3)C2)nc1 (stereo not given) | 115.9 |
| CCc1nc(C)c(C(=O)NCCNc2ncccn2)s1 | -5.791 |
| O=C(c1ccc(-c2nc[nH]n2)cc1)N1CC[C@H](CO)[C@@H](O)C1 | 11.14 |
| COc1ccnc(NC(=O)c2ccsc2)c1 | -4.666 |
| CNS(=O)(=O)c1cccc(C(C)NCc2cccc(OC)c2)c1 (stereo not given) | 4.426 |
| CC(=O)NCc1cccc(-n2ccnc2-c2cccc(C(=O)O)c2)c1 | -20.57 |
| O=C(CC1CCCC1)N1CCCC(c2n[nH]c3nccnc23)C1 (stereo not given) | -9.091 |

| Structure (SMILES) | Percent Effect [%] |
| --- | --- |
| O=C(NC1CCS(=O)(=O)c2ccccc21)c1cccs1 (stereo not given) | 3.993 |
| CCN1Cc2nc(OC)c(CNC(=O)CCC3CCCC3)cc2C1=O | 102.4 |
| CC(=O)NC1CCCN(C(=O)CCc2cccnc2)C1 (stereo not given) | 16.44 |
| Cc1cc(C2CCCCN2C(=O)CN2CC3(CCNCC3)OC2=O)no1 (stereo not given) | -1.974 |
| c1cc(CNCc2ccnc(N3CCCCC3)c2)c2c(c1)OCCCO2 | -27.55 |
| Cc1ncsc1CN1CC[C@H]2OCC[C@@]2(C(=O)NC2CC2)C1.O=C(O)C(F)(F)F | 0.183 |
| CN(Cc1ncnn1C)C(=O)CCn1ccc2ccccc21 | -15.17 |
| CN1CCCC(c2cccc(CCC(N)=O)n2)C1 (stereo not given) | 113.5 |
| O=C(c1n[nH]c(=O)c2ccccc12)N1CCCC1Cn1cccn1 (stereo not given) | 110.2 |
| CC(=O)c1cc(CN2C[C@H]3CC[C@@H]2CN(S(C)(=O)=O)C3)cs1 | 11.24 |
| N#Cc1cccnc1N1CCCN(C(=O)CCc2cccs2)CC1 | -1.405 |
| COc1ccc(OCc2cc(C(=O)N3CCOCC3)n[nH]2)c(Cl)c1 | -1.083 |
| CNC(=O)NC(=O)C(NCc1ccccc1)c1ccccc1 (stereo not given) | 7.195 |
| Cc1cccnc1C(Cc1ccsc1)NC(=O)Cn1cccnc1=O (stereo not given) | 151.6 |
| COCC(=O)N1CCC2(COCc3cnc(NCc4ccco4)nc32)C1 (stereo not given) | 94.68 |
| CC(CNC(=O)c1cc(N2CCNC2=O)ccc1F)c1ccccc1 (stereo not given) | -2.028 |
| COc1ccc2c(c1)OCC(Cc1ccc(N)cn1)C2 (stereo not given) | -6.73 |
| Cn1c(N)nnc1SCc1ccc(Cl)cc1Br | -13.54 |
| COc1cnc(N2CCC(c3ncc[nH]3)CC2)nc1 | 16.53 |
| Cc1ccc(CN2CCC3(CC2)COCCN3S(C)(=O)=O)o1.O=C(O)C(F)(F)F | 105 |
| N#Cc1cccc(S(=O)(=O)CCN2CCOC2=O)c1 | -9.929 |
| Cl.O=C1CC(NCc2cnc(N3CCCC3)nc2)CN1c1ccccc1 (stereo not given) | 36.64 |

| Structure (SMILES) | Percent Effect [%] |
| --- | --- |
| O=C(CCc1cscn1)N1CCCC1c1noc(C2CC2)n1 (stereo not given) | 2.466 |
| Cc1nc2ccc(C(=O)N3CCn4c(nnc4C4CC4)C3)cc2nc1C | 122.4 |
| CN(C)CCNC(=O)c1ccc(S(=O)(=O)N[C@@H]2CCNC2)cc1 | -7.63 |
| NC(=O)c1csc(N2CCCC(c3n[nH]c(=O)n3-c3ccccc3)C2)n1 (stereo not given) | -8.892 |
| COCCOc1ncccc1C(=O)Nc1ccc(-n2cncn2)c(F)c1 | -9.189 |
| Cc1cnn(CC2CCCN2C(=O)c2ccc(C(N)=O)cn2)c1 (stereo not given) | -6.228 |
| CC(NCCn1c(=O)oc2ccccc21)c1ccccn1 (stereo not given) | -1.92 |
| COCCN1C[C@@H](C)[C@@]2(COCCN(C(=O)c3ccoc3)C2)C1 | 1.711 |
| O=C(CC(F)(F)F)Nc1cc(F)ccc1OCC1CCCO1 (stereo not given) | 91.81 |
| COC(=O)c1cc2c(OC)c(C)c(OC)cc2[nH]1 | 95.02 |
| CCC(CO)N(Cc1ccccn1)C(=O)c1ccc(F)c(F)c1 (stereo not given) | -4.122 |
| CS(=O)(=O)c1ccc(NC(=O)N2C[C@H](O)[C@@H](N3CCOCC3)C2)cc1 | -0.5097 |
| Cc1c(C(C)Nc2ncnc3sccc23)cnn1C (stereo not given) | -5.704 |
| CCOC(=O)c1n[nH]cc1CN1CCCC(N(C)Cc2ccccc2)C1 (stereo not given) | -2.39 |
| Cc1nc(C(NS(=O)(=O)N(C)C)c2ccccc2F)no1 (stereo not given) | -14.73 |
| COc1cccc(C(=O)N2CCN(Cc3nc(C(C)C)no3)CC2)c1 | 117.9 |
| O=C1CC(C(=O)O)C2(CCN(C(=O)NCc3ccc(Cl)cc3)CC2)N1 (stereo not given) | 6.317 |
| Cc1cc(CN(C)C(=O)C2CCCN(C(=O)c3cccs3)C2)no1 (stereo not given) | -2.385 |
| Cc1ccc(-c2ccc(C3CNCCO3)nc2)cc1.Cl (stereo not given) | 114.4 |
| Cc1sc2nc(SC(C)c3nc(C(C)C)no3)nc(N)c2c1C (stereo not given) | 10.39 |
| CC(=O)N1CCC(N2CCOC[C@H]2c2nc(-c3ccc(Cl)s3)c[nH]2)CC1 | -14.52 |
